Drawing on PubChem BioAssay AID2284183 (EPA ToxCast), this text covers AC50 for one molecule.

Structures are written as SMILES. Active and inactive are the calls of the source. How the source made its calls: active means hit-call score of the fitted dose curve at least 0.9, where 1 is the maximum; inactive means score below 0.9.

As a reminder, the AC50 is the midpoint of the concentration-response curve, whichever way the signal moves.

Chain of human Tachykinin Receptor NK2 Agonism, TACR2 (gene 6865) (P21452 whole entry, looked up): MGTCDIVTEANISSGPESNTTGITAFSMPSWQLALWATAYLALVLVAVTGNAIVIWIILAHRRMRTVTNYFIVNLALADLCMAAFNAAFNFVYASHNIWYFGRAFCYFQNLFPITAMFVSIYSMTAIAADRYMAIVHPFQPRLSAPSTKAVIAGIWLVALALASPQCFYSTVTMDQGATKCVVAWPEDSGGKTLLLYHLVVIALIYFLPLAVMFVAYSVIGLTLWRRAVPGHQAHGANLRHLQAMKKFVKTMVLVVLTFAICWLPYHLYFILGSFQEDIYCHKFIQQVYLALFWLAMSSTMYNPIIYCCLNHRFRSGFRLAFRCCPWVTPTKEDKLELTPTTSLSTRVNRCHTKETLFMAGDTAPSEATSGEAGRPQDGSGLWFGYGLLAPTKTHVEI

The target in the test is human Tachykinin Receptor NK2 Agonism, TACR2 (gene 6865) (UniProt P21452). The experiment in a line: ERF_TW_GPCR_hTACR2: Eurofins (ERF) G Protein-Coupled Receptor (GPCR) Radioligand Binding LeadHunter Assay for human Tachykinin Receptor NK2 Agonism. As to the method:
ERF_TW_GPCR_hTACR2 is a biochemical, single-readout assay that uses extracted gene-proteins in a cell-free assay. Measurements were taken 1.5 hour after chemical dosing in a 96-well plate. See NK2 Human Tachykinin GPCR Binding (Antagonist Radioligand) Assay, Panlabs.ERF_TW_GPCR_hTACR2 is an assay component calculated from the ERF_TW_GPCR_hTACR2 assay. It is designed to measure radioligand binding using a type of binding reporter as detected by scintillation counting with radiometry technology.Data from the assay component ERF_TW_GPCR_hTACR2 was analyzed at the assay endpoint, ERF_TW_GPCR_hTACR2, in the positive analysis fitting direction relative to DMSO as the negative control and baseline of activity. Using a type of binding reporter, loss-of-signal activity can be used to understand changes in radioligand binding as they relate to gene TACR2. To generalize the intended target to other relatable targets, this assay endpoint is annotated to the gpcr intended target family, where the subfamily is tachykinin.
Human recombinant neurokinin NK2 receptor expressed in CHO-hNK2 cells are used to prepare membranes in modified HEPES buffer pH 7.4. A 5 ug aliquot of membrane is incubated with 0.02 nM [125I]-Neurokinin A for 120 minutes at 25C. […] Membranes are filtered and washed, the filters are then counted to determine [125I]-Neurokinin A specifically bound. […]
As for `O=C(/C=C/c1ccc(O)cc1)CC(=O)/C=C/c1ccc(O)cc1`, the AC50 is 1.08 µM (active).
